A short description of assay [1]: BSK_BF4T_SRB: Viability Assessment in the BioMAP Diversity Plus: BF4T Assay (AID 2284274). Conditions: primary human bronchial epithelial cells with fibroblasts. A digest of the protocol: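 Cytotoxicity measured as total protein: cells fixed with 10% TCA, stained with 0.1% SRB, read at 560 nm. Bronchial epithelial/dermal fibroblast co-culture, 24 h after dosing, with positive-direction fitting relative to DMSO.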

Read-out in assay [2]: urokinase Plasminogen Activator (uPA), PLAU (gene 5328)
Briefly: BSK_BF4T_uPA: BioMAP Diversity Plus: BF4T Assay for urokinase Plasminogen Activator (uPA) Biomarker Activity (AID 2284275). As to conditions: primary human bronchial epithelial cells with fibroblasts. The gist of the method:
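uPA levels measured by ELISA at 24 hours in BF4T cultures (bronchial epithelial cells plus dermal fibroblasts) and compared with DMSO; cytotoxicity tracked in parallel cultures by sulforhodamine B staining.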

Read-out in assay [3]: Matrix Metallopeptidase 9 (MMP9), MMP9 (gene 4318)
Briefly: BSK_BF4T_MMP9: BioMAP Diversity Plus: BF4T Assay for Matrix Metallopeptidase 9 (MMP9) Biomarker Activity (AID 2284276). As to conditions: primary human bronchial epithelial cells with fibroblasts. The gist of the method: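 MMP-9 levels were measured by ELISA after 24 h exposure of bronchial epithelial cell/dermal fibroblast co-cultures, with DMSO as baseline. Parallel cultures were stained with 0.1% SRB after TCA fixation, read at 560 nm, to flag overt cytotoxicity.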

Read-out in assay [4]: Intercellular Adhesion Molecule 1 (ICAM1), ICAM1 (gene 3383)
The assay can be described thus: BSK_BE3C_ICAM1: BioMAP Diversity Plus: BE3C Assay for Intercellular Adhesion Molecule 1 (ICAM1) Biomarker Activity (AID 2284278).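 Note: cell-surface ICAM-1 protein level quantified by ELISA.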 As to conditions: primary human bronchial epithelial cells. A digest of the protocol:
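ICAM-1 quantified by ELISA and fitted against DMSO baseline, 24 h post-dosing in BE3C cultures of primary human lung bronchial epithelial cells. Cytotoxicity checked in parallel cultures by total protein SRB staining.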

Read-out in assay [5]: Interferon-inducible T-cell alpha chemoattractant (ITAC), CXCL11 (gene 6373)
The assay can be described thus: BSK_BE3C_ITAC: BioMAP Diversity Plus: BE3C Assay for Interferon-inducible T-cell alpha chemoattractant (ITAC) Biomarker Activity (AID 2284279). Conditions: primary human bronchial epithelial cells. The gist of the method:
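The assay measures I-TAC levels by ELISA in human primary bronchial epithelial cell cultures 24 hours after chemical treatment. Values reflect signal increase over the DMSO baseline.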

Read-out in assay [6]: Interleukin-8 (IL8), CXCL8 (gene 3576)
Briefly: BSK_BE3C_IL8: BioMAP Diversity Plus: BE3C Assay for Interleukin-8 (IL8) Biomarker Activity (AID 2284280). Conditions: primary human bronchial epithelial cells. The gist of the method: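 Dose human bronchial epithelial cells with chemical; incubate 24 h; quantify IL-8 by ELISA; fit response upward versus DMSO controls.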

Read-out in assay [7]: Epidermal growth factor receptor (EGFR), EGFR (gene 1956)
Briefly: BSK_BE3C_EGFR: BioMAP Diversity Plus: BE3C Assay for Epidermal growth factor receptor (EGFR) Biomarker Activity (AID 2284281). Conditions: primary human bronchial epithelial cells. The gist of the method:
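ELISA read-out of EGFR levels on human bronchial epithelial primary cells collected 24 h post-dosing. DMSO served as negative control and baseline for gain-of-signal fitting.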

Read-out in a further assay: KRT18 (gene 3875)
Briefly: BSK_BE3C_Keratin818: BioMAP Diversity Plus: BE3C Assay for Keratin 818 Biomarker Activity (AID 2284282). As to conditions: primary human bronchial epithelial cells. The gist of the method:
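ELISA readout of Keratin 8/18 in human primary bronchial epithelial cultures after 24 h chemical exposure, DMSO baseline. Parallel SRB staining (0.1%, TCA-fixed, 560 nm) served as cytotoxicity check.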

Read-out in assay [8]: Matrix Metallopeptidase 9 (MMP9), MMP9 (gene 4318)
The assay can be described thus: BSK_BE3C_MMP9: BioMAP Diversity Plus: BE3C Assay for Matrix Metallopeptidase 9 (MMP9) Biomarker Activity (AID 2284283). Conditions: primary human bronchial epithelial cells. The gist of the method: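 Human primary bronchial epithelial cells exposed 24 h to compound. MMP9 quantified by ELISA. SRB total-protein staining of parallel cultures assesses cytotoxicity. Positive-direction fit relative to DMSO.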

Read-out in assay [9]: Plasminogen activator inhibitor-1 (PAI1), SERPINE1 (gene 5054)
The assay can be described thus: BSK_CASM3C_PAI1: BioMAP Diversity Plus: CASM3C Assay for Plasminogen activator inhibitor-1 (PAI1) Biomarker Activity (AID 2284284).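 Note: PAI-1 protein level measured by ELISA 24 h after dosing.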 Conditions: primary human coronary artery smooth muscle cells.

Read-out in assay [10]: Monocyte Chemoattractant Protein-1 (MCP1), CCL2 (gene 6347)
Briefly: BSK_hDFCGF_MCP1: BioMAP Diversity Plus: hDFCGF Assay for Monocyte Chemoattractant Protein-1 (MCP1) Biomarker Activity (AID 2284285). As to conditions: primary human foreskin fibroblasts. The gist of the method:
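MCP-1 ELISA readout was taken 24 hours after dosing primary human dermal fibroblasts in the hDFCGF system, with DMSO as baseline. Parallel sulforhodamine B staining of total protein tracked overt cytotoxicity.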

Read-out in assay [11]: Vascular cell adhesion molecule 1 (VCAM1), VCAM1 (gene 7412)
Briefly: BSK_IMphg_VCAM1: BioMAP Diversity Plus: IMphg Assay for Vascular cell adhesion molecule 1 (VCAM1) Biomarker Activity (AID 2284286). As to conditions: primary human endothelial cells with macrophages. A digest of the protocol:
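ELISA read-out of VCAM-1 on venular endothelial cell/macrophage co-cultures at 24 h post-treatment, with DMSO as baseline and positive-direction fitting. Parallel sulforhodamine B total-protein staining (560 nm) served as the overt cytotoxicity measure.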

Read-out in assay [12]: Intercellular Adhesion Molecule 1 (ICAM1), ICAM1 (gene 3383)
Briefly: BSK_hDFCGF_ICAM1: BioMAP Diversity Plus: hDFCGF Assay for Intercellular Adhesion Molecule 1 (ICAM1) Biomarker Activity (AID 2284287). As to conditions: primary human foreskin fibroblasts. A digest of the protocol: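 ICAM-1 ELISA readout 24 h after dosing, DMSO as baseline, in human dermal foreskin fibroblast cultures. Cytotoxicity checked in parallel wells by SRB staining (0.1% SRB, 10% TCA fixation, 560 nm).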

Read-out in another assay: CD40, CD40 (gene 958)
Briefly: BSK_IMphg_CD40: BioMAP Diversity Plus: IMphg Assay for CD40 Biomarker Activity (AID 2284288). Conditions: primary human endothelial cells with macrophages. The gist of the method:
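ELISA read-out of cell-surface CD40 at 24 h in human venular endothelial cell/macrophage co-cultures. Activity fitted in the positive direction against DMSO; parallel SRB staining (560 nm) gauges overt cytotoxicity.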

Read-out in assay [13]: TIMP metallopeptidase inhibitor 2 (TIMP2), TIMP2 (gene 7077)
Briefly: BSK_hDFCGF_TIMP2: BioMAP Diversity Plus: hDFCGF Assay for TIMP metallopeptidase inhibitor 2 (TIMP2) Biomarker Activity (AID 2284289). Conditions: primary human foreskin fibroblasts. A digest of the protocol: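 Primary human foreskin fibroblasts in the hDFCGF system, dosed for 24 h; TIMP-2 level measured by ELISA, fitted in the positive direction against DMSO; cytotoxicity checked in parallel by sulforhodamine B total protein staining.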

Read-out in assay [14]: Interleukin-1 alpha (IL1a), IL1A (gene 3552)
The assay can be described thus: BSK_IMphg_IL1a: BioMAP Diversity Plus: IMphg Assay for Interleukin-1 alpha (IL1a) Biomarker Activity (AID 2284290). Conditions: primary human endothelial cells with macrophages. A digest of the protocol:
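IL-1α is quantified by ELISA at 24 h in the endothelial/macrophage IMphg co-culture, with gain of signal fitted relative to DMSO. Parallel SRB total-protein staining flags overt toxicity.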

“And” between values parts separate entries of the source, which are not always exact repeats. Equal values may be shown once. A structure can be active in one record and inactive in another. The source made the active and inactive calls. Rule for the calls: active = hit-call score of the fitted dose curve at least 0.9, where 1 is the maximum; inactive = score below 0.9.

One may read the AC50 as the concentration giving half of the maximal activity seen.

On to `NC(O)(C(F)(F)F)C(F)(F)F`, for which the result in assay [1], in assay [2], in assay [3], in assay [4], in [5] and in assay [6] was inactive. The result (in [7]; with KRT18 (gene 3875); in assay [8]; in assay [9]; in [10]; in assay [11]) was inactive. For the same compound, the outcome is “inactive” in assay [12]; “inactive” in the assay with CD40, CD40 (gene 958); “inactive” in assay [13]; “inactive” in [14].
On to `OCC(O)CC(F)(F)C(F)(F)C(F)(F)C(F)(F)C(F)(F)C(F)(F)C(F)(F)C(F)(F)F` (stereo not given), for which the result in assay [1], in assay [2], in assay [3], in [4], in assay [5] and in assay [6] was inactive. For the same compound, the outcome (in [7]; with KRT18 (gene 3875); in assay [8]; in [9]; in assay [10]; in [11]) was inactive. The outcome was “inactive” in assay [12]; “inactive” with CD40, CD40 (gene 958); “inactive” in [13]; “inactive” in [14].
In the case of `NCC(F)(F)C(F)(F)C(F)(F)C(F)(F)C(F)(F)C(F)(F)C(F)(F)C(F)(F)F`, the result in [1], in [2], in [3], in assay [4], in assay [5] and in assay [6] was inactive. In addition, the result (in [7]; with KRT18 (gene 3875); in assay [8]; in assay [9]; in assay [10]; in [11]) was inactive. The outcome in [12] is “inactive”; with CD40, CD40 (gene 958), “inactive”; in assay [13], “inactive”; in assay [14], “inactive”.
As to `OCC(O)CC(F)(F)C(F)(F)C(F)(F)C(F)(F)F` (stereo not given), the outcome in [1], in assay [2], in assay [3], in assay [4], in assay [5] and in [6] was inactive. For the same compound, the outcome (in assay [7]; in the assay with KRT18 (gene 3875); in [8]; in assay [9]; in assay [10]; in assay [11]) was inactive. Moreover, the outcome in [12] is “inactive”; in the assay with CD40, CD40 (gene 958), “inactive”; in [13], “inactive”; in [14], “inactive”.
With `NC(=O)C(F)(F)C(F)(F)C(F)(F)C(F)(F)C(N)=O`, the result in assay [1], in assay [2], in assay [3], in assay [4], in [5] and in assay [6] was inactive. The result (in [7]; in the assay with KRT18 (gene 3875); in assay [8]; in [9]; in [10]; in assay [11]) was inactive. Besides, the outcome in [12] was “inactive”; in the assay with CD40, CD40 (gene 958), “inactive”; in assay [13], “inactive”; in assay [14], “inactive”. Besides, the AC50 in [12] was 17.6 µM (active); in assay [13], 0.22 µM (active).
With `C=CC(=O)OCCC(F)(F)C(F)(F)C(F)(F)C(F)(F)F`, the result in assay [1], in assay [2], in assay [3], in [4], in assay [5] and in assay [6] was inactive. Further, the outcome (in assay [7]; with KRT18 (gene 3875); in assay [8]; in assay [9]; in assay [10]; in assay [11]) was inactive. Besides, the outcome with CD40, CD40 (gene 958) is “inactive”; in [13], “inactive”; in [14], “inactive”. In addition, the concentration at half-maximal activity (AC50) in assay [10] is 20.3 µM (active); in [12] it was 30 µM (active) and 38.2 µM (active); in [13], 2.55 µM (active).
